Measured values taken from PubChem BioAssay AID1530 (NMMLSC, 2009).
In all, about 290,000 compounds went through this assay and about 1,000 (0.34%) were called active. Cut-off read from the data, not from the text of the source: active = percent response above about 24% (passing the limit was not always enough); inactive = the rest. Many of the other results were omitted from the sample, so actives are more common in it than they were.

tested on: MEKK2 (MAP3K2) mutant PB1 domain binding to MEK5, human; test: MEK5 binding signal on mutant MEKK2 PB1, primary screen, biochemical, multiplex bead flow cytometry, Alexa488-MEK5 (AID 1530); conditions: at 10 µM, active compounds read high

Percent response, inactive:
O=C(CCc1nnc2ccc(NCCCN3CCCC3=O)nn12)NCc1ccccc1Cl 6%, CCN(CC)CCN(C(=O)c1ccc(S(=O)(=O)N2CCOCC2)cc1)c1nc2cc3c(cc2s1)OCCO3 11%, COc1ccc(Cn2c(=S)[nH]c3cc(C(=O)N4CCCCC4)ccc3c2=O)cc1 -5%, Cc1ccc2nc(-c3ccc(NC(=O)c4cccnc4)cc3)oc2c1 0%, CC1CCN(CC(=O)Nc2nccs2)CC1 3%, CN(Cc1ccccn1)Cc1nc(-c2ccc(Cl)cc2)no1 -10%, Cc1ccc(NC(=S)N(CCCN2CCC(C)CC2)Cc2ccco2)cc1 -2%, O=C(CC1SCCNC1=O)Nc1ccc(Cl)cc1 (stereo not drawn) -10%, CCC(=O)c1ccc(OCC(=O)Nc2ccc3nc(C)sc3c2)cc1 -22%, COc1ccc(NC(=O)C2=CC(c3ccc(OC)c(OC)c3)=NS(=O)(=O)N2C)cc1 -4%, COCCCNC(=O)/C(C#N)=C/c1c(N2CCCCCC2)nc2ccccn2c1=O 5%, O=C(CSc1nnc(SCc2ccc(Cl)cc2)s1)N/N=C/c1ccccc1Cl 20%, Cc1ccc2c(c1)N(CC(=O)N(Cc1ccccn1)Cc1ccco1)C(=O)C(C(C)C)O2 (stereo not drawn) 3%, Cc1ccc(NC(=O)CSCC(=O)N2CCOCC2)cc1 3%, CC1CCC(NC(=O)c2ccc(N3CCCC3=O)cc2)CC1 (stereo not drawn) 6%, OC(CNCc1ccc2c(c1)OCO2)COc1ccccc1 (stereo not drawn) -5%, COc1cccc(OCCCN2CCCCCC2)c1 -3%, COc1ccc(NC(=O)CCC(=O)Nc2nnc(C3CCCCC3)s2)cc1 1%, CCC1=Nc2cc(C(=O)NCCN3CCCC3)ccc2Sc2ccc(C)cc21 15%, COc1cc(CNCc2ccc(OC)c3ccccc23)cc(OC)c1OC 6%, CC1(C)Cc2ccccc2/C(=C/C(=O)c2ccccc2)N1 3%, COc1cc(C(C(=O)NC2CCCC2)N(C(=O)c2ccco2)c2ccccc2C(C)=O)cc(OC)c1OC (stereo not drawn) 6%, C/C(=N\NC(=O)c1ccc(NS(=O)(=O)c2cccs2)cc1)c1ccc2ccccc2c1 -4%

Percent response, active:
O=C(Nc1cccnc1)c1cc(Cl)ccc1Cl 28%, Cc1cccc(NC(=O)Nc2cccc(Oc3c(F)c(F)c(F)c(F)c3F)c2)c1 56%, Cc1c(CCOC(=O)CC23CC4CC(CC(C)(C4)C2)C3)sc[n+]1Cc1ccc([N+](=O)[O-])cc1 54%, O=C(CCc1nnc2ccc(NCc3ccccc3Cl)nn12)NCC1CCN(C2CCCC2)C1 (stereo not drawn) 26%, O=C(NCCCN1CCCCCC1)C1CC(=O)N(C2CCCC2)C1 (stereo not drawn) 31%
